Screening results from PubChem.
Sampled rows, rich in hits. Any-hit rate of the full collection: about 3%.
TrxR1 substrate – rat thioredoxin reductase 1 substrate activity | O89049 | purified TrxR1 substrate turnover, NADPH consumption readout | Potency, µM (doses to about 114 µM), inactives show at the highest dose activity change, negative = substrate turnover | actives 0.01% (n = 390,000); note: % is set by controls: 0 for no effect and ±100 for the full control effect; nearly all actives have a fitted effect of over 50% in size
Target sequence (O89049 whole entry, looked up): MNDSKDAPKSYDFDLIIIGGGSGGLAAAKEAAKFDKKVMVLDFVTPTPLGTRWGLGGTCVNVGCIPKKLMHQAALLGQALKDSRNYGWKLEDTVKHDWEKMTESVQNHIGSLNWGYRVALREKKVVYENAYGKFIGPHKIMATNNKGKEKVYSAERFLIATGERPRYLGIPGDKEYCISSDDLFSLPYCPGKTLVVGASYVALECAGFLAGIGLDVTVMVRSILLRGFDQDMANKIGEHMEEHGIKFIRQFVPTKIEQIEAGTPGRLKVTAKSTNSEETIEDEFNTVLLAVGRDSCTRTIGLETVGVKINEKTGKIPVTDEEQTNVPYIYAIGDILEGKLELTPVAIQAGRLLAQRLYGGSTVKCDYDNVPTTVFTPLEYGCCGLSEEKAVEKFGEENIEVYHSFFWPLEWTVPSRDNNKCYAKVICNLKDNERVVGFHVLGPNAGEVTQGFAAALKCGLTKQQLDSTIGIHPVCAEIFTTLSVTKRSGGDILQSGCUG
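Rat TrxR1, dispensed at 90 nM, was prereduced with 400 uM NADPH (final) for 5 min at ~22 deg C, then incubated with compound 15 min before 400 uM selenite. A first-read NADPH fluorescence drop versus no-compound background flagged substrates.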
rTrxR1 inhibitor – inhibitors of rat thioredoxin reductase 1 | recombinant rTrxR1, NADPH fluorescence consumption, selenite substrate | AID 588453 | O89049 | Potency, µM (highest dose often 114 µM), for inactives: top-dose activity change, negative = inhibition, most hits filed as inhibitors | actives 1% (n = 390,000); note: % is set by controls: 0 for no effect and ±100 for the full control effect; nearly all actives have a fitted effect of over 65% in size
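Rat TrxR1 (90 nM in the dispensed reagent) was pre-reduced with 400 uM NADPH for 5 min at room temperature, then incubated with compound for 15 min. After 400 uM selenite was added, NADPH fluorescence (Ex 340/Em 450 nm) was followed for 8 min.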
Nrf2 activator – activates Nrf2 signaling. AREc32 ARE-luciferase reporter (MCF7-derived line), luminescence, 24 h. Potency, µM (titrated, usually from 46.1 µM), for inactives: at the top dose activation, most hits filed as activators. actives 0.31% (n = 410,000); note: % of control where 0% means no effect; nearly all actives have a fitted effect of over 65% in size
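Luciferase luminescence (Steady-Glo, 30 min at room temperature) served as the read-out of ARE activation in AREc32 cells treated with compounds for 24 hr at 37 deg C.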
A549 viability – kills or reduces viability of A549 cells in Nrf2 counter-screen; A549 ARE-Fluc cells, CellTiter-Fluor viability, 18-24 h; Potency, µM (highest dose often 46 µM), for inactives: at the top dose activity change, negative = cytotoxicity, actives largely listed as inhibitors; actives 0.16% (n = 390,000); AID 504648; note: % is set by controls: 0 for no effect and ±100 for the full control effect
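Cytotoxicity counterscreen: CellTiter-Fluor fluorescence was measured in A549 ARE_Fluc cells after 18-24 h of compound exposure in a concentration series. The subsequent BugLite luminescent read reports ARE-luciferase activity.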
Nrf2 block – Nrf2 pathway inhibition | A549 ARE-Fluc reporter, luciferase luminescence, 18-24 h | Potency, µM (doses to about 46 µM), inactives show at the top dose activity change, negative = inhibition, most hits filed as inhibitors | actives 2.1% (n = 360,000); note: % is set by controls: 0 for no effect and ±100 for the full control effect; nearly all actives have a fitted effect of over 60% in size
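Nrf2 activity is the BugLite luminescence, read 15 min after reagent at room temperature, following CellTiter-Fluor cytotoxicity readout (30 min, 37C). Compound titrations were applied for 18-24 h to 5000 A549 ARE_Fluc cells/well in 5% FBS OPTI-MEM.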
GALK inhibitor – blocks human galactokinase activity. Purified GALK, Kinase-Glo residual ATP luminescence. P51570. actives 0.007% (n = 270,000). AID 1868. Potency, µM (titrated, usually from 57.5 µM), for inactives: at the top dose activity change, negative = inhibition, hits mostly inhibitors; note: % is set by controls: 0 for no effect and ±100 for the full control effect
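Quantitative HTS: GALK 5 nM, ATP 35 uM, galactose 100 uM, 1 h room temperature, then luciferase-based ATP detection.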
Numbers without * were called inactive; i = inactive; ? = inconclusive; / = not tested or not shown; ! = not active in a repeat; [ ] = dose if it differs, or a comment. Calls come from the whole dose curve; as a rule, active = well fitted curve in the direction sought with a large enough effect; inconclusive = small, poorly fitted or top-dose-only effect, or another doubt; inactive = no such curve, though single readings can be large; an effect the other way counts as inactive or inconclusive. Potency is the fitted concentration of half-maximal effect.

SMILES	TrxR1 substrate	rTrxR1 inhibitor	Nrf2 activator	A549 viability	Nrf2 block	GALK inhibitor
O=C(/C(C=Nc1cccc(C(F)(F)F)c1)=C(/O)c1ccco1)C(F)(F)F	-11%	-13%	7.9µM*	7%	27%	1%
O=c1[nH]c(=O)n(CCOc2ccc(Cl)cc2)cc1Br	10%[57.1 µM]	17%[57.1 µM]	0%	-3%	-11%	1%
COc1cc2cc(CN(Cc3nnnn3Cc3ccco3)C3CCCCC3)c(=O)[nH]c2cc1OC	24%	11µM*	-1%	-14%	18%	1%
O=c1cc(CO)oc(C(Nc2ccccn2)c2ccc(F)cc2)c1O (stereo not given)	-3%	8.9µM*	0%	-1%	-2%	-2%
COCc1cc(=O)[nH]c(SCCS(=O)(=O)c2ccc(Cl)cc2Cl)n1	6%	1.3µM*	22%	2%	-15%	/
CCC(=O)OC1(C(C)=O)CCC2C3CCC4=CC(=O)CCC4(C)C3CCC21C (stereo not given)	8%	0%	6%	6%	1.2µM*	/
Cc1ccc(-c2nn3c(C)nnc3s2)cc1NC(=O)c1ccc(Br)o1	-2%[57.1 µM]	-18%[57.1 µM]	5%	-14%	?	1%
O=C(Oc1oc(-c2ccco2)nc1C=Nc1ccccc1)c1ccco1	21%[57.1 µM]	2.2µM*	14%	1%	?	1%
COC(=O)c1ccc(NC(=O)c2cccc(N3C(=O)C4C5C=CC(C6CC56)C4C3=O)c2)cc1 (stereo not given)	11%	14%	0%	?	21µM*	-4%
COc1ccc([C@H]2[C@H](c3ccccc3)C(=O)N2Cc2ccccc2)cc1COc1ccc(NC(C)=O)cc1	/	/	/	-3%	?	/
O=C(/C=C\c1ccco1)Nc1nc(-c2ccccc2)cs1	-3%	4%	9%	0%	11%	1%
COc1ccc(-c2nn(-c3ccc(F)cc3)c3c2cnc2ccc(F)cc23)cc1OC	4%	9%	0%	7%	9%	/
Nc1[nH]c(C(=O)c2ccccc2)c(-c2ccc(Cl)cc2)c1C(=O)NCc1ccco1	/	/	0%	/	/	/
COc1cccc(C(=O)NCCSc2c(-c3ccc(F)cc3)[nH]c3ccccc23)c1OC	34%	42%	0%	?	-1%[9.27 µM]	/
CCCCN1C(=O)CC(Sc2ccccc2C(=O)O)C1=O (stereo not given)	-3%	16µM*	0%	4%	-5%	-4%
COc1ccc(-c2sc(NC(=O)c3ccc(C)cc3)nc2-c2ccc([N+](=O)[O-])cc2)cc1	14%[57.1 µM]	11%[57.1 µM]	-1%	-3%	4%	-1%
CCCCCCc1nc2ccccc2c(=O)n1NC(=O)c1c(O)c2c(n(CC(C)C)c1=O)CCCC2	63%	30%	0%	?	21µM*	0%
O=C(NC(Cc1c[nH]c2ccccc12)C(=O)Nc1ccc(OC(F)(F)F)cc1)c1cccs1 (stereo not given)	-6%[57.1 µM]	-2%[57.1 µM]	-1%	23µM*	?	/
COc1ccc(-c2cc(C(F)(F)F)nc(NCc3ccc(Cl)cc3)n2)cc1	12%	29%	0%	-10%	-7%[9.27 µM]	/
O=S(=O)(c1cccc(-c2nnc(SCc3nc4ccccc4s3)o2)c1)N1CCOCC1	-2%[11.4 µM]	-32%[11.4 µM]	14µM*	7%	?	3%
C#CC(=O)N(c1cccc(OC)c1)C(C(=O)NC1CCCC1)c1cccs1 (stereo not given)	11%	?	-2%	-15%	16µM*	-2%
COc1cc(CNc2ccc(CNc3ncn[nH]3)cc2)ccc1OCC(=O)NC(C)(C)C	-9%	-10%	1%	-1%	16µM*	-1%
CC12CCC=CC1C(c1cccc([N+](=O)[O-])c1)N(Cc1ccccc1)C2=O (stereo not given)	-11%	?	/	-4%	14%	/
Cc1ccc[n+](CC(=O)c2ccccc2)c1	/	/	/	/	/	-2%
COc1ccccc1NC(=O)COc1ccccc1	6%	12%	11µM*	5%	?	2%
SMILES	TrxR1 substrate	rTrxR1 inhibitor	Nrf2 activator	A549 viability	Nrf2 block	GALK inhibitor
Cc1ccc2[nH]c(=O)c(CN(CCO)Cc3nnnn3Cc3ccccc3)cc2c1	-1%	3%	/	4%	-14%	/
O=c1oc2c(CN3CCN(CCO)CC3)c(O)ccc2cc1-c1ccccn1	i	45µM*	-1%	?	6%	0%
COc1ccccc1-c1c(C(F)(F)F)oc2cc(OS(C)(=O)=O)ccc2c1=O	-13%	-10%	2%	-11%	8.2µM*	2%
Cc1c(Cc2ccccc2)c(=O)n2c([nH]c3ccccc32)c1C#N	32%	33%	0%	-21%	15µM*	-5%
CCN(CCO)c1ccc(N=Nc2cc(C)[nH]n2)cc1	-7%[57.1 µM]	-8%[57.1 µM]	-3%	9.2µM*	?	8%
COc1cc(NC(=O)N2CCN(c3cc(-c4noc(C)n4)ccc3C)CC2)cc(OC)c1OC	1%[57.1 µM]	12%[57.1 µM]	0%	13%	/	/
CCc1ccc(S(=O)(=O)c2nnn3c2nc(N2CCN(c4ccccc4)CC2)c2cc(Cl)ccc23)cc1	6%	24%	0%	4%	5%	/
O=C(CSc1nc(=O)n(CCN2CCOCC2)c2c1CCC2)Nc1ccc(OC(F)(F)F)cc1	-2%[57.1 µM]	0%[57.1 µM]	2%	-1%	18µM*	/
CCOC(=O)N1CCN(S(=O)(=O)c2ccc(C(=O)NNc3nc4c(C)cc(C)cc4s3)cc2)CC1	-3%[57.1 µM]	6%[57.1 µM]	3%	-13%	?	/
COc1ccc(NC(=O)CC2C(=O)N(c3ccc(F)cc3)C(=O)N2Cc2ccco2)cc1 (stereo not given)	-12%	-12%	0%	0%	12%	/
O=C(COc1ccccc1[N+](=O)[O-])Nc1ccc(N2CCN(C(=O)c3cccs3)CC2)cc1	10%[57.1 µM]	28%[57.1 µM]	3%	-13%	5.8µM*	0%
COc1ccc(NC(=O)CSc2nc(=O)n(CCN3CCOCC3)c3c2CCC3)cc1	-11%	-2%	0%	-4%	0%	/
O=c1c(Cl)c(Cl)cnn1-c1ccccc1	5%	14µM*	?	?	?	-2%
C=CCn1c(SCC(=O)NCCCC)nc2scc(-c3ccco3)c2c1=O	-2%	45µM*	11%	-7%	-24%	3%
CCS(=O)(=O)c1nc(S(=O)(=O)c2ccc(Cl)cc2)c(N2CCOCC2)s1	-7%	?	?	5%	-10%	1%
Cc1nc2ccc(NS(=O)(=O)c3ccc(F)c(F)c3F)cc2s1	2%	31%	4%	5%	-22%	/
O=C(CSc1nc(-c2ccco2)nc2cc(=O)[nH]n12)Nc1ccccc1Cl	5%[57.1 µM]	7%[57.1 µM]	14µM*	18%	0%	/
Cc1oc(-c2ccc(Cl)cc2)nc1CS(=O)CC(=O)NCCCN1CCCC(C)C1 (stereo not given)	4%	3%	3%	2%	1%	3%
